Assay [1] addresses Lysosomal acid glucosylceramidase (Homo sapiens) (UniProt P04062). Description: Glucocerebrosidase-p2 (AID 348; in the data active = potency below about 10 µM; also: potency is read from the fitted curve at half-maximal effect). Particulars: purified GBA, blue fluorogenic substrate, 40 min. In a few lines:
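Normal human glucocerebrosidase (0.2 nM) with blue fluorogenic substrate (80 uM final) in citrate/phosphate pH 5.9 with 10mM sodium taurocholate, 0.01% tween-20; 40 min RT, NaOH/glycine stop; fluorescence Ex 365/Em 440; AC50 from a titration from 0.6 nM upwards.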

Assay [2] is described as follows: AP1 Signaling Pathway (AID 357).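 Also: ME-180 reporter cells stimulated with EGF at its EC50 level; % is scaled to controls: 0 for no effect and ±100 for the full control effect.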 As to conditions: ME-180 AP-1-bla reporter, EGF-induced, beta-lactamase ratio, 5 h; at 7.69 µM (top of the series) unless noted. In a few lines:
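Modulation of EGF-driven AP-1 transcription was assessed with a beta-lactamase reporter in ME-180 cells. Compound and EC50 EGF were co-incubated 5 hours at 37 °C before 2.5-hour CCF4 loading at room temperature and dual-emission reading.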

The target of assay [3] is Cytochrome P450 1A2 (Homo sapiens) (UniProt P05177). The assay can be described thus: p450-cyp1a2 (AID 410; calls by dose curve; also: potency is read from the fitted curve at half-maximal effect;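 as to activity change, negative = inhibition: -100% = full effect of reference inhibitor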). Particulars: recombinant CYP1A2, luciferin-ME demethylation, luminescence; series mostly up to 57 µM. In a few lines:
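Luminescent demethylation readout: Luciferin-ME (100uM, equal to Km) turned over by 20nM CYP1A2 for 60 min at room temperature after NADPH regeneration addition, following 10 min compound preincubation. Normalization used 57 uM furafylline as full inhibition.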

A short description of assay [4]: NFAT Signaling Pathway (AID 444).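 Also: carbachol stimulus at about its EC50 of 1 µM final; % is scaled to controls: 0 for no effect and ±100 for the full control effect.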 As to conditions: Jurkat NFAT-bla M1, carbachol, beta-lactamase ratio, 5 h; at 7.69 µM (top of the series) unless noted. The gist of the method: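 Read-out: CCF4 FRET ratio (460 nm/530 nm) after 1 h RT dye loading, used for %activity and AC50 from titration series. Cells: Jurkat NFAT-β-lactamase/M1 line, treated with compound plus 1 uM carbachol for 5 h, 37 °C.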

Assay [5] is described as follows: Stat Signaling Pathway (AID 446).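 Also: ME-180 cervical cancer cells given 40 pM IL-6 alongside compound; SIE-controlled beta-lactamase reporter measured as 460/530 nm FRET emission ratio; % is scaled to controls: 0 for no effect and ±100 for the full control effect.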 As to conditions: ME-180 (cervical carcinoma) SIE beta-lactamase reporter, IL-6 stimulated, 5 h; at 7.69 µM (top of the series) unless noted. In a few lines:
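Overnight-plated ME-180 cells bearing a STAT Inducible Element beta-lactamase reporter; 5 h co-exposure to compound and 40 pM IL-6; values normalized to 300 pM IL-6 and 125 nM JAK inhibitor controls.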

Assay [6] addresses Glucocorticoid receptor (Homo sapiens) (UniProt P04150). Description: GR-EFC Redistribution (AID 451; calls by dose curve; also: potency is read from the fitted curve at half-maximal effect). As to conditions: CHO-K1 GR-EFC translocation, beta-gal luminescence, 2 h. The gist of the method: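 Translocation of GR-ED fusion to nuclear EA restores b-gal, read by luminescence after 1 h room-temperature detection. Engineered CHO-K1 biosensor cells, 1,000/well, exposed 2 h at 37 C to titrations up to 46 uM final.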

Assay [7] addresses Mitogen-activated protein kinase 10 (Mus musculus) (UniProt Q61831). Description: JNK3 AlphaScreen Assay (AID 530).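 Also: kinase came from lysate of stimulated human HepG2 cells; signal reports phosphorylation of biotinylated GST-cJun 1-79 at Ser73 with 10 µM ATP; % is scaled to controls: 0 for no effect and ±100 for the full control effect.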 Particulars: JNK3 lysate, c-Jun phosphorylation; series mostly up to 57.1 µM. The gist of the method:
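qHTS titrations with 15 min compound pre-incubation before adding ATP (10 uM final). Read-out: AlphaScreen of Ser73-phosphorylated biotin-GST-cJun using HepG2 lysate JNK3 activated by IL-1β and TNFα.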
(In general: Bead proximity is the source of the signal in Alpha formats.)

The target of assay [8] is 3',5'-cyclic-AMP phosphodiesterase 4B (Homo sapiens) (UniProt Q07343). Description: qHTS Assay for Inhibitors of PDE-IV (AID 607; active = well fitted activation curve with a large enough effect in the main read-out, with a control signal flat, not every such curve was filed as active; also: % of control where 0% means no effect). Particulars: HEK293 ACTOne CNG channel cells, membrane potential fluorescence; series mostly up to 22.9 µM. In a few lines: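 Live HEK293 cells with a modified cyclic nucleotide-gated (CNG) channel report intracellular cAMP via membrane-potential dye fluorescence (ex 535/em 590 nm). Endogenous PDE-IV was targeted. Compounds were tested at up to 22.9 uM final; RO 20-1724 100 uM served as control.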
Chain of 3',5'-cyclic-AMP phosphodiesterase 4B (Homo sapiens) (Q07343 whole entry, looked up): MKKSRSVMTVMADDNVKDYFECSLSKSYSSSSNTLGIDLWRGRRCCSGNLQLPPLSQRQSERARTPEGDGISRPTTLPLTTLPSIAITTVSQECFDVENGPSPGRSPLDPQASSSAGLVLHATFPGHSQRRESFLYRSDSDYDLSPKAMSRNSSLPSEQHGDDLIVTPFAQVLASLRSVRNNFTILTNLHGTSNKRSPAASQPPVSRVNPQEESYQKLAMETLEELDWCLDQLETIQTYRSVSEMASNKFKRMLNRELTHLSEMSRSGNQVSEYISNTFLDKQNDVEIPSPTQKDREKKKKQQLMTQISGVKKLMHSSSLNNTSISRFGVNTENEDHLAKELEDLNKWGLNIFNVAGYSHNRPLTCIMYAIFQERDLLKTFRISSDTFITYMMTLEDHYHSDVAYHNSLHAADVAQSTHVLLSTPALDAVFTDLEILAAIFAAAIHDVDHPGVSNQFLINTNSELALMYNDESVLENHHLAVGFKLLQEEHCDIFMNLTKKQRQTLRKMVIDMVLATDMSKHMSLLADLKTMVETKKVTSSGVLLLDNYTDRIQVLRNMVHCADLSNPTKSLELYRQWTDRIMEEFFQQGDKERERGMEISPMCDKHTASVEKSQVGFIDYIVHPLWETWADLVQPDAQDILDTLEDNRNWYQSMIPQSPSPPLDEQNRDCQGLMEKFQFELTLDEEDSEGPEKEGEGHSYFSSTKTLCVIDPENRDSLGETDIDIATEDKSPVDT
A general note: In qHTS, concentration-response curves come from the screen itself.

Assay [9] has as its target Cytochrome P450 2C9 (Homo sapiens) (UniProt P11712). The assay can be described thus: qHTS Assay for Inhibitors and Substrates of Cytochrome P450 2C9 (AID 883; active = well fitted inhibition curve with a large enough effect; also: % is scaled to controls: 0 for no effect and ±100 for the full control effect; nearly all actives have a fitted effect of over 60% in size). As to conditions: recombinant CYP2C9, luciferin-H luminescence, 60 min; series mostly up to 57.1 µM. In a few lines:
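Luminescent read-out of deoxyluciferin hydroxylation, normalized to 57uM sulphaphenazole (AC100). Reaction: 10nM enzyme, 100uM Luciferin-H (equal to KM), 25mM KPO4, 10 min compound preincubation, then 60 min with NADPH regeneration, both at 37C.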

For assay [10], the target named is Cytochrome P450 2D6 (Homo sapiens) (UniProt P10635). The assay can be described thus: qHTS Assay for Inhibitors and Substrates of Cytochrome P450 2D6 (AID 891; active = well fitted inhibition curve with a large enough effect;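 also: luciferin methyl ether substrate demethylated by CYP2D6 with NADPH regeneration; % is scaled to controls: 0 for no effect and ±100 for the full control effect; nearly all actives have a fitted effect of over 60% in size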). As to conditions: recombinant CYP2D6, luciferin-ME EGE luminescence; series mostly up to 57.1 µM. The gist of the method: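 Luminescent read-out of luciferin formed by 5 nM human CYP2D6 demethylating 30 uM Luciferin-ME EGE (Km level) over 60 min at room temperature after NADPH regeneration addition. Data normalized to full inhibition by 1.43 uM quinidine.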
Chain of Cytochrome P450 2D6 (Homo sapiens) (P10635 whole entry, looked up): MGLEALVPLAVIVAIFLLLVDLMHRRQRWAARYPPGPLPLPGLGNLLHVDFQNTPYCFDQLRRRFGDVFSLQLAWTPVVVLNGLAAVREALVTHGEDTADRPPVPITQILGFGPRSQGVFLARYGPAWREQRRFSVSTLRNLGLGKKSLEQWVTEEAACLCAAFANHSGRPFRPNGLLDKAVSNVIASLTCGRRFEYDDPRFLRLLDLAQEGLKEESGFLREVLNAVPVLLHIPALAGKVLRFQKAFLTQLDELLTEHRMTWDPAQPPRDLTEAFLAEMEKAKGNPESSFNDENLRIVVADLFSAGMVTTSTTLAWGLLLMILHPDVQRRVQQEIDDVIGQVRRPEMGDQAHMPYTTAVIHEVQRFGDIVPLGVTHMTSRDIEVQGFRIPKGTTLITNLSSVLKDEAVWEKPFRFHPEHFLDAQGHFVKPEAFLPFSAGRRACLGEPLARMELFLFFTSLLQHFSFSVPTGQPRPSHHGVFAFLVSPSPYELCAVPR

Assay [11] deals with Cytochrome P450 2C19 (Homo sapiens) (UniProt P33261). Description: qHTS Assay for Inhibitors and Substrates of Cytochrome P450 2C19 (AID 899; active = well fitted inhibition curve with a large enough effect; also: % is scaled to controls: 0 for no effect and ±100 for the full control effect; nearly all actives have a fitted effect of over 60% in size). Particulars: recombinant CYP2C19, luciferin-H EGE luminescence; series mostly up to 57.1 µM. The gist of the method:
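Luminescence readout of luciferin formed from 10uM Luciferin-H EGE (KM level) by 5 nM CYP2C19 in 50mM KPO4. 60 min NADPH-driven reaction at 37C after 10 min compound preincubation; data scaled to 57uM ketoconazole inhibition.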

Assay [12] can be described thus: Primary qHTS for small molecule stabilizers of the endoplasmic reticulum resident proteome: Secreted ER Calcium Modulated Protein (SERCaMP) assay (AID 1508630; active = well fitted inhibition curve with a large enough effect; also: % is scaled to controls: 0 for no effect and ±100 for the full control effect). As to conditions: SH-SY5Y GLuc-SERCaMP (Gaussia luciferase released on ER calcium loss) secretion, thapsigargin, luminescence; series mostly up to 38.4 µM. The gist of the method:
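The SH-SY5Y reporter protocol was run at 3 concentrations up to 38.3 uM (primary) or 11 concentrations (follow-up): 16 h compound, 100 nM thapsigargin for 4 h, then extracellular luciferase luminescence.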

Assay [13] has as its target Cytochrome P450 3A4 (Homo sapiens) (UniProt P08684). Description: qHTS Assay for Inhibitors and Substrates of Cytochrome P450 3A4 (AID 884; active = well fitted inhibition curve with a large enough effect; also: % is scaled to controls: 0 for no effect and ±100 for the full control effect; nearly all actives have a fitted effect of over 50% in size). Particulars: recombinant CYP3A4, Luciferin-PPXE luminescence; series mostly up to 57.1 µM. In a few lines: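 Luminescent readout of luciferin produced by CYP3A4 (20 nM) dealkylation of Luciferin-PPXE, 25 uM (its KM). NADPH-driven reaction ran 60 min at RT after 10 min compound preincubation; data scaled to 57 uM ketoconazole as 100% inhibition.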

Unmarked numbers belong to inactive results. Inconclusive results are not listed. Active and inactive are the calls of the source. Unless noted, calls follow the shape of the dose curve; as a rule, active = well fitted curve in either direction with a large enough effect (not every such curve was filed as active); inconclusive = small, poorly fitted or top-dose-only effect, or another doubt; inactive = flat fitted curve, though single readings scatter. Bounds are passed on as bounds.

The text below walks through data of PubChem BioAssay (NCATS).

Chain of Glucocorticoid receptor (Homo sapiens) (P04150 whole entry, looked up, the tested form may be a part): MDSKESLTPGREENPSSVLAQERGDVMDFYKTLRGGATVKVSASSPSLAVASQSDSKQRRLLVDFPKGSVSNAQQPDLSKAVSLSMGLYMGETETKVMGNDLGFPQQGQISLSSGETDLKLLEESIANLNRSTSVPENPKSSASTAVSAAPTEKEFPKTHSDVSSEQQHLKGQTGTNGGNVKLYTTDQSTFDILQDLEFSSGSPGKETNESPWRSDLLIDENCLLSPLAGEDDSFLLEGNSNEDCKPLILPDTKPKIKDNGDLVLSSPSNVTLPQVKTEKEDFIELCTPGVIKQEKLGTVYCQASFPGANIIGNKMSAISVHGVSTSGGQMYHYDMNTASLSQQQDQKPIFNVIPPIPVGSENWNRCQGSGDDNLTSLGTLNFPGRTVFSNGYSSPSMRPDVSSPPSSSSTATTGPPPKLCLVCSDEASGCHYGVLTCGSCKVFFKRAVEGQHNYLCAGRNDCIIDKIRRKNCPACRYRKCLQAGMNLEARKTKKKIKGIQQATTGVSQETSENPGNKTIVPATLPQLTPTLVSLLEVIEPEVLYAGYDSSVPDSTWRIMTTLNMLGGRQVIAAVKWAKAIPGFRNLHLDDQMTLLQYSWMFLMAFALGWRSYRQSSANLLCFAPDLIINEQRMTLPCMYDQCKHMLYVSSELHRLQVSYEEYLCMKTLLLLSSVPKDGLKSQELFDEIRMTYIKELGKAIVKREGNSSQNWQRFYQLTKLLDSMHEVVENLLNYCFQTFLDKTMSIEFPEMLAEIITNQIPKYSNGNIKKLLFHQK
Chain of Lysosomal acid glucosylceramidase (Homo sapiens) (P04062 whole entry, looked up): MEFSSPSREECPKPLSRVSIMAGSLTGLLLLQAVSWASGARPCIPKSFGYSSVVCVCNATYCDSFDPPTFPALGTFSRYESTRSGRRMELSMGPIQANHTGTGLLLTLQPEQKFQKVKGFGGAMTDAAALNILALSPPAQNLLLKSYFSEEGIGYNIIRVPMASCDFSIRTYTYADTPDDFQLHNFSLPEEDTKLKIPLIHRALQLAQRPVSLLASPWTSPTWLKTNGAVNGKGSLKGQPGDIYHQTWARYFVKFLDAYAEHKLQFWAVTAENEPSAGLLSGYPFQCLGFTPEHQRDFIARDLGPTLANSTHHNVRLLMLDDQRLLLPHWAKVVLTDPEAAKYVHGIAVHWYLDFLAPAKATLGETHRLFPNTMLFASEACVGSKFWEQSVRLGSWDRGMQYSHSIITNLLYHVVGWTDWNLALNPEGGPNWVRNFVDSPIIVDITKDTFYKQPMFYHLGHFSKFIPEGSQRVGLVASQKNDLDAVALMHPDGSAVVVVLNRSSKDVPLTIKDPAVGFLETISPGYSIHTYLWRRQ
Chain of Cytochrome P450 1A2 (Homo sapiens) (P05177 whole entry, looked up): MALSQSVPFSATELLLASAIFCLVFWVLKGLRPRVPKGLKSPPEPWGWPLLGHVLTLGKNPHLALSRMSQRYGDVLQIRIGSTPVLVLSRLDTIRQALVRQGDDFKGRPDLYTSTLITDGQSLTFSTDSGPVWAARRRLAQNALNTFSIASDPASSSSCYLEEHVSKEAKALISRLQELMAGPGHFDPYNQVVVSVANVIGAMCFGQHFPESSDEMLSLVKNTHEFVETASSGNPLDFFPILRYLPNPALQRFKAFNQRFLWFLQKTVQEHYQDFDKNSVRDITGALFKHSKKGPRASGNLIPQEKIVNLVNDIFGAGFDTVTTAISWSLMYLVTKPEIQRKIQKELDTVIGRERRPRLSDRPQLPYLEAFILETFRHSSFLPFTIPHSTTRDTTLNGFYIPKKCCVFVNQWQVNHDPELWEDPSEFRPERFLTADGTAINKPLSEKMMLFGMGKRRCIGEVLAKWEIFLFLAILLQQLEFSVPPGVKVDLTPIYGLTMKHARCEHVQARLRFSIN
Chain of Cytochrome P450 3A4 (Homo sapiens) (P08684 whole entry, looked up): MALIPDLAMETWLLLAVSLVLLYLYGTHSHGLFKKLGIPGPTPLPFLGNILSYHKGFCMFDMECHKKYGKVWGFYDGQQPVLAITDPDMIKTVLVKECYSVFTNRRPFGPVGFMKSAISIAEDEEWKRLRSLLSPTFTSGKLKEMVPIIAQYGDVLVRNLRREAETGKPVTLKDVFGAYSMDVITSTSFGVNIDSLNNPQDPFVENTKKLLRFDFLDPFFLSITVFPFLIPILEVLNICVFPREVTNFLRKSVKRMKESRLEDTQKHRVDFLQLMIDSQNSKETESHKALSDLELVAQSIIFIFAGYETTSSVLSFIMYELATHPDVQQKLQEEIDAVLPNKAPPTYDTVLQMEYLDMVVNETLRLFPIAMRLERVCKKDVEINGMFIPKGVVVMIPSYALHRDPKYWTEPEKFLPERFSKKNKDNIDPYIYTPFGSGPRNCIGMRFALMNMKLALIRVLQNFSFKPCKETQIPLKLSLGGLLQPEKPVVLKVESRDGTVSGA
Chain of Cytochrome P450 2C19 (Homo sapiens) (P33261 whole entry, looked up): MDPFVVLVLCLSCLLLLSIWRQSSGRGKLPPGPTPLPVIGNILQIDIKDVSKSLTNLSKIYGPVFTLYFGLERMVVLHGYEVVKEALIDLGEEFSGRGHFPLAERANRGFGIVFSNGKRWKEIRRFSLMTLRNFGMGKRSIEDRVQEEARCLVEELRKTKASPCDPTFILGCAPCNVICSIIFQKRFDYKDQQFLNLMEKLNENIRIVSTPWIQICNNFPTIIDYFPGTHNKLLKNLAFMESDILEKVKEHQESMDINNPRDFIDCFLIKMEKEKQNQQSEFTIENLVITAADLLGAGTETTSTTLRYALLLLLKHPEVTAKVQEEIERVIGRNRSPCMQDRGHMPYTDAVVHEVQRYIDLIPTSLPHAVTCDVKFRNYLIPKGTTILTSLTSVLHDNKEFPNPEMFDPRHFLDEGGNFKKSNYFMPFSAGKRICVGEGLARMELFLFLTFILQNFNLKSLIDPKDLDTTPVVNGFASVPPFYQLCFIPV
Chain of Cytochrome P450 2C9 (Homo sapiens) (P11712 whole entry, looked up): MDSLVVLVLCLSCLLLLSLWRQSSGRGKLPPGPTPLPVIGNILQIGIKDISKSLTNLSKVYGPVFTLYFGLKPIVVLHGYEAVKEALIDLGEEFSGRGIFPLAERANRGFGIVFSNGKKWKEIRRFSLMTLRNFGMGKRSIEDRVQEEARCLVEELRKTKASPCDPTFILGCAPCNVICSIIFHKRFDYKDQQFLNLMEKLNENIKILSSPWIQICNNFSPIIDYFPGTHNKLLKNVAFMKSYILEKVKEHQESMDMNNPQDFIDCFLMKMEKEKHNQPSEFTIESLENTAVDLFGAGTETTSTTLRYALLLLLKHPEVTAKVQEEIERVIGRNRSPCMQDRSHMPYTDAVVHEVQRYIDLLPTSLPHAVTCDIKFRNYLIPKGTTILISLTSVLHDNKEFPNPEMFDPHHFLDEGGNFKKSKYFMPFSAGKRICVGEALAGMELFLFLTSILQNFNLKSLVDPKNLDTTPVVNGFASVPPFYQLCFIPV

In the case of `Cn1cccc1C(=O)N1CCC2(CCCN(c3ncccn3)C2)CC1`, the Potency in [1] was over 11.4 µM; in [6], over 46 µM. In addition, the values for the activity change, negative = inhibition in assay [2] and in assay [4] were 7.97% and 2.93%, respectively. For the same compound, the Potency result in assay [3], in [7], in assay [8], in assay [9], in assay [10] and in [11] was “inactive” each time. In assay [5], the activity, negative = inhibition is -5.18%. Besides, in assay [12], the outcome was inactive.

For the compound `O=C(c1ccco1)N1CCC2(CC1)CCN(c1ccc(-c3ccccc3)cc1)CC2`, the Potency is over 11.4 µM in assay [1] and over 46 µM in assay [6]. For the same compound, the activity change, negative = inhibition in [2] was -1.18%; in assay [4], 17.6%. The Potency result in [3], in [7], in assay [8] and in [13] was “inactive” each time. In assay [5], the activity, negative = inhibition was -2.58%. Also, the outcome in assay [12] was inactive.

Regarding `COc1ccc(C(=O)N2CCC3(CCCN(C)C3)CC2)cc1`, the Potency was over 11.4 µM in assay [1] and over 46 µM in assay [6]. Moreover, the results for the activity change, negative = inhibition in assay [2] and in assay [4] were 2.83% and 0.644%, respectively. The Potency entry in assay [3], in [7] and in [8] was “inactive” throughout. Besides, in assay [5], the activity, negative = inhibition is -7.5%. The outcome in assay [12] was inactive.

For the compound `O=S(=O)(c1ccccc1)N1CCC2(CC1)CN(Cc1nccs1)C2`, the values for the Potency in assay [1] and in assay [6] were over 11.4 µM and over 46 µM, respectively. Moreover, the activity change, negative = inhibition in [2] was 11.1%; in assay [4], -29.2%. Also, the Potency result in assay [3], in assay [7] and in assay [8] was “inactive” throughout. Further, the activity, negative = inhibition in assay [5] is 9.77%. In [12], the result was inactive.

Regarding `O=C(c1cnccn1)N1CCC2(CCCN(c3ccc(-c4ccccc4)cc3)C2)CC1`, the Potency in [1] is over 11.4 µM; in [3], 25.1 µM (active); in assay [6], over 46 µM. Further, the activity change, negative = inhibition is -27.9% in assay [2] and -14.8% in assay [4]. For the same compound, in assay [5], the activity, negative = inhibition is 8.97%. The Potency entry in assay [7] and in assay [8] was “inactive” each time. Moreover, the outcome in [12] was inactive.

Take `CC(C)NC(=O)N1CCC2(CC1)CCN(C(=O)c1cccn1C)CC2`: the Potency was over 11.4 µM in assay [1] and over 46 µM in assay [6]. In addition, the figures for the activity change, negative = inhibition in [2] and in [4] were 15.2% and 7.13%, respectively. Moreover, the Potency entry in assay [3], in assay [7] and in [8] was “inactive” throughout. For the same compound, the activity, negative = inhibition in assay [5] is 2.35%. In addition, the result in assay [12] was inactive.

In the case of `COCC(=O)N1CCC2(CCCN(C(=O)Nc3cccc(C#N)c3)C2)CC1`, the values for the Potency in assay [1] and in assay [6] were over 11.4 µM and over 46 µM, respectively. The activity change, negative = inhibition in assay [2] was -3.42%; in [4], -3.66%. In addition, the Potency entry in assay [3], in assay [7] and in assay [8] was “inactive” throughout. Also, the activity, negative = inhibition in assay [5] is -1.02%. Moreover, the result in assay [12] was inactive.

Consider `N#Cc1cccc(NC(=O)N2CC[C@@]3(CCCN(C(=O)c4cc(C(F)(F)F)cc(C(F)(F)F)c4)C3)C2)c1`, for which the Potency was over 11.4 µM in assay [1] and over 46 µM in [6]. For the same compound, the activity change, negative = inhibition in [2] was 3.48%; in assay [4], 5.16%. Also, the Potency entry in assay [3], in assay [7], in [8], in [9], in [13] and in [10] was “inactive” in each case. Besides, the Potency entry in assay [11] is “inactive”. Moreover, the activity, negative = inhibition in assay [5] was -10.2%. Also, the result in assay [12] was inactive.
